Screening data deposited in PubChem BioAssay by several laboratories.
Most compounds without a hit are left out; they make up all but 2.9% or so of the library.
Mtb FBA inh = inhibitors of M. tuberculosis fructose-bisphosphate aldolase; P9WQA3; purified M. tuberculosis FBA, fluorescence read-out; inhibition, % at 1 µM; actives 2.3% (n = 360,000); in the data active = inhibition above about 27%
Target sequence (P9WQA3 whole entry, looked up): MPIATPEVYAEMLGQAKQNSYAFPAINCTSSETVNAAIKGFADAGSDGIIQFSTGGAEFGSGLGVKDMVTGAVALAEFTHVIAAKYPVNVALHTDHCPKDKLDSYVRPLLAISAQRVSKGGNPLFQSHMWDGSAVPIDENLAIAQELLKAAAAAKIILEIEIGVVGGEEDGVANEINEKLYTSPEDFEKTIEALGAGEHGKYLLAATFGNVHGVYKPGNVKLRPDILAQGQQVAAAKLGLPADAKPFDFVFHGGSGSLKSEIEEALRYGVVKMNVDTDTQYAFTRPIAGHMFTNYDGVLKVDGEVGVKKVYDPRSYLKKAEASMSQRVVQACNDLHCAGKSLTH
Mtb hypoxia rep = inhibitors of hypoxia-regulated fluorescent reporter in Mycobacterium tuberculosis | AID 1159583 | fluorescence inhibition, % (test concentration not listed) | actives 0.1% (n = 300,000) | M. tuberculosis hypoxia-regulated fluorescent reporter, fluorescence; in the data active = fluorescence inhibition mostly above about 23%, no sharp cut-off; inactive = mostly below about 17%
FadD28 FP inh = M. tuberculosis FadD28 bisubstrate binding inhibition. actives 0.22% (n = 360,000). FadD28 bisubstrate probe binding, fluorescence polarization. inhibition, % at 12.5 µM; in the data active = inhibition above about 8.5%, passing the limit was not always enough
BioA inh = BioA (M. tuberculosis) enzyme inhibition; purified M. tuberculosis BioA enzyme, plate reader; inhibition, % at 9.99 µM; actives 0.096% (n = 360,000); in the data active = inhibition above about 40%
GDH-TPI inh = GDH-TPI coupled enzyme inhibition counter-screen; GDH-TPI coupled enzyme counterscreen, NADH absorbance; inhibition, % at 4.8 µM; actives 1.2% (n = 360,000); AID 588335; in the data active = inhibition above about 30%
Hits are given with their value; – = inactive; · = not tested or not shown; + = active, no number; ! = not confirmed by another sample.

SMILES	Mtb FBA inh	Mtb hypoxia rep	FadD28 FP inh	BioA inh	GDH-TPI inh
C/C(=N/NC(=O)c1ccco1)c1ccc(Br)s1	–	·	·	–	43
CC=Cc1ccc2n(c1=O)C[C@@H]1[C@@H](CO)[C@H](C(=O)N3CCCCC3)N(Cc3ccccc3)[C@H]21 (mixture of isomers)	·	·	·	–	·
C[C@H](CO)N1C[C@H](C)[C@@H](CN(C)C(=O)c2ccccc2)Oc2ncc(-c3ccc(C#N)cc3)cc2C1=O	·	·	·	–	·
O=C(N/N=C1\CCS(=O)(=O)c2ccc(F)cc21)c1ccc(O)cc1	–	·	–	·	46
CN(C)CCCN(C(=O)c1ccc2c(c1)CCCC2)c1nc2ccc(Cl)cc2s1	–	38.3	–	·	–
Cc1cccc(C)c1-n1c(C)cc(/C=C2\NC(=O)NC2=O)c1C	–	–	–	–	33
C[C@@H]1CN([C@H](C)CO)C(=O)c2cc(NC(=O)c3ccncc3)ccc2O[C@H]1CN(C)Cc1ccc2c(c1)OCO2	·	·	·	–	·
CCCC(=O)Nc1ccc2c(c1)C(=O)N(C)C[C@@H](OC)[C@@H](C)CN(Cc1nccs1)[C@@H](C)CO2	·	·	·	–	·
C[C@@H]1CCCCO[C@H](CN(C)C(=O)NC2CCCCC2)[C@H](C)CN([C@H](C)CO)C(=O)c2cc(NS(=O)(=O)c3cn(C)cn3)ccc2O1	·	·	·	–	·
CCOCCCN=Cc1c(O)n(Cc2ccccc2)c(=O)[nH]c1=O	–	·	–	–	–
C=CC[C@@H](OC(=O)Nc1ccc(SC)cc1)c1ccc(OCCO)cc1	·	·	·	–	·
Cc1ccc(-n2c3nc(=O)[nH]c(=O)c-3cc3c(C)nn(-c4ccccc4)c32)c(C)c1	+	·	–	·	–
COc1ccc(CCNC(=O)Nc2ccc3c(c2)c(=O)n(C)n3CC=C(C)C)cc1OC	148	·	–	–	–
COCCCNC(=O)/C(C#N)=C/c1c(N2CCN(c3ccc(OC)cc3)CC2)nc2c(C)cccn2c1=O	–	–	–	–	–
CCOC(=O)Nc1ccc(C)cc1C	–	–	–	–	–
Cc1coc2cc3oc(=O)c(CCC(=O)NCC(=O)O)c(C)c3cc12	27.6	–	·	–	–
CO[C@@H]1CN(C)C(=O)c2ccc(NC(=O)NC3CCCCC3)cc2OC[C@@H](C)NC[C@H]1C	·	·	·	–	·
CO[C@H]1CC[C@@H]2CCOc3ccc(C#N)cc3C(=O)N(C)C[C@@H](OC)[C@@H](C)C(=O)N(C)C[C@@H]1O2	·	·	·	–	·
Nc1nc(Nc2cccc(F)c2)nc2ccccc12	–	–	–	–	–
O=C(O)Cn1c2ccccc2c2nc3ccccc3nc21	–	·	–	–	31.6
COc1ccc(-c2c(C)c3ccc(O)cc3oc2=O)cc1OC	+	–	–	–	–
S=c1[nH]nc(Cc2ccc(Br)cc2)n1N=Cc1ccc(Cl)cc1	·	–	·	·	·
Cc1nn(C)cc1/C=C/C(=O)c1ccccc1	–	–	–	–	36
Cc1ccc(C)n1-c1ccc(C(=O)NCc2cccnc2)cc1	31.1	–	–	·	–
Cc1ccsc1/C=N/N=C/c1sccc1C	–	·	–	–	33
O=C(N[C@H]1CC[C@@H](CCNC(=O)C2CCCCC2)O[C@H]1CO)c1ccncc1	·	·	·	–	·
CCc1ccc2c(c1)c(N=NC1=NC(=O)CS1)c(O)n2CC	–	–	–	–	31
CNC(=O)C[C@H]1CC[C@H]2[C@H](COc3ccc(NC(=O)c4ccc(F)cc4)cc3C(=O)N2C)O1	·	·	·	–	·
